Measurements taken from PubChem BioAssay AID623978 (Broad Institute, 2012).
Results with a measured potency or affinity are listed apart. Results filed as inconclusive are left out. Activity calls are given as the source filed them.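 How the source made its calls: active means every replicate run active, each with half-maximal inhibition reached at or below twice the top valid dose; inconclusive means runs disagree, or fits are weak or poor; inactive means every run inactive, including upward signal shifts.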

Target: Glycogen synthase kinase-3 alpha (Homo sapiens) (UniProt P49840)
Experiment: human GSK3 alpha kinase inhibition, dose response, selectivity assay for GSK3beta inhibitor project, biochemical, microfluidics, dry powder samples, set 2 (AID 623978)

Glycogen synthase kinase-3 alpha (Homo sapiens), sequence (P49840 whole entry, looked up): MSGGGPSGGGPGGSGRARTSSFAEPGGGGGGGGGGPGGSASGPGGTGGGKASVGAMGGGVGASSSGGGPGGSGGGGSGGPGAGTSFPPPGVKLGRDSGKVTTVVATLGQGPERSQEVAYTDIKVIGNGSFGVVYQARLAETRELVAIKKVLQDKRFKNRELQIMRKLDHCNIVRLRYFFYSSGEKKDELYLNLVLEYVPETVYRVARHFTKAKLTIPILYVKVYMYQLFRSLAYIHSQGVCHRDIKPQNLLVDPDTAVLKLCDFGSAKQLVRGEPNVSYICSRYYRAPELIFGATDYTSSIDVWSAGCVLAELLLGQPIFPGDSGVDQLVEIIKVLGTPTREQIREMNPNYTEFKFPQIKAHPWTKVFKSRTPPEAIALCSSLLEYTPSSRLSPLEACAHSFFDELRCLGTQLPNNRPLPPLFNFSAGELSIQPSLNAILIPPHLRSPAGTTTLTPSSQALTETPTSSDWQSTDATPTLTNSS

Row | SMILES | outcome
1 | COc1cc(C(=O)N2CCN(c3ccccn3)CC2)cc(OC)c1OC | inactive
2 | O=C(Cc1cccc2ccccc12)Nc1cn(C2CCC2)cn1 | inactive
3 | Cc1ccc(S(=O)(=O)N2CCN(CC(=O)N/N=C/c3ccccn3)CC2)cc1 | inactive
